Bioassay records from PubChem.
Only some compounds are listed: those with a hit (about 10% of all), similar ones and a draw of the others.
3T3 cytotox = cytotoxic compounds in NIH 3T3 cells; Potency, µM (titrated, usually from 96.7 µM), usual class: inhibitors; NIH 3T3 viability, CellTiter-Glo ATP luminescence, 48-72 h; 94,000 tested, 4.3% active; AID 1345082; note: nearly all actives have a fitted effect of over 55% in size
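ATP-dependent luminescence (CellTiter-Glo) served as the viability signal for NIH 3T3 cells treated with compound for 48 or 72 hr at 37 °C.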
HEK cytotox = cytotoxic compounds in HEK 293 cells | HEK 293 viability, ATP luminescence (CellTiter-Glo), 48-72 h | Potency, µM (highest dose often 115 µM), most hits filed as inhibitors | 94,000 tested, 6.6% active | AID 1345083; note: nearly all actives have a fitted effect of over 60% in size
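Cells seeded first (HEK 293, 250 cells/well), then compound added by pintool. Incubation ran 48 or 72 hr at 37 degree Celsius. CellTiter-Glo was added and luminescence imaged after 10 min at room temperature.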
hNpr1 antagonist = antagonists of human natriuretic peptide receptor Npr1 | P16066 | 76,000 tested, 1.6% active | Potency, µM (top dose mostly 46.3 µM), usual class: inhibitors | AID 1347048 | HEK293 hNpr1 GloSensor cGMP, ANP-stimulated luminescence; calls by dose curve; note: nearly all actives have a fitted effect of over 60% in size
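HEK293 cells stably expressing human Npr1 and cGMP GloSensor pGS-40F, loaded 2 h with 2% GloSensor reagent, given compound 30 min at room temperature. Luminescence read before and 20 min after 0.1 nM hNppA.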
GPT2 inhibitor = inhibitors of human GPT2 alanine aminotransferase; Q8TD30; Recombinant GPT2, coupled pyruvate oxidase/HRP Amplex Red fluorescence; Potency, µM (series often up to 57.7 µM), actives largely listed as inhibitors; 100,000 tested, 0.25% active; AID 1671188; note: nearly all actives have a fitted effect of over 60% in size
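Recombinant GPT2 (10ng/uL) with 250uM a-KG and 2mM L-alanine, 30 min at room temperature, in HEPES pH 7.5 buffer. Pyruvate detected by pyruvate oxidase/HRP/Amplex Red fluorescence after 30 min in the dark; AOA (50uM) as positive control.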
FLuc inh = inhibitors of firefly (Photinus pyralis) luciferase. 76,000 tested, 2.5% active. Potency, µM (series often up to 115 µM), actives largely listed as inhibitors. purified P. pyralis luciferase, luminescence, biochemical. AID 1347043; note: nearly all actives have a fitted effect of over 65% in size
Target sequence (P08659 whole entry, looked up): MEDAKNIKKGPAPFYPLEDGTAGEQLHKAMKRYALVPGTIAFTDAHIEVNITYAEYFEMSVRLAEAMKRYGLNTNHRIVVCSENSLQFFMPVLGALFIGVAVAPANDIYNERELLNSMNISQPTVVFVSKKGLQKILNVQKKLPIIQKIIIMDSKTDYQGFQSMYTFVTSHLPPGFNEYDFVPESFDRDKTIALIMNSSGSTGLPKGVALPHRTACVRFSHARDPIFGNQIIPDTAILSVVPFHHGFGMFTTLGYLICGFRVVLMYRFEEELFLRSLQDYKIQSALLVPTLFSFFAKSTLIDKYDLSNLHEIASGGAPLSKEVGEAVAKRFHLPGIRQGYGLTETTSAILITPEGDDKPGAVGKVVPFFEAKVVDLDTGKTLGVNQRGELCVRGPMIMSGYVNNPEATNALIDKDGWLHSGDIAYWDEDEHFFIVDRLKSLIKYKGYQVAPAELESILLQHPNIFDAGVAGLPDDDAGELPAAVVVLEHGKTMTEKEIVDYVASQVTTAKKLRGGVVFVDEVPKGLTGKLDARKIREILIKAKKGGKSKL
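Inhibitors were tested against purified firefly luciferase in a biochemical, low-substrate format (both substrates at 10uM) and luminescence measured with a CCD imager.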
Hits are given with their value; i = inactive; ? = inconclusive; nt = no result given. Unless noted, calls come from the whole dose curve; as a rule, active = well fitted curve in the direction sought with a large enough effect; inconclusive = small, poorly fitted or top-dose-only effect, or another doubt; inactive = no such curve, though single readings can be large; an effect the other way counts as inactive or inconclusive.

SMILES	3T3 cytotox	HEK cytotox	hNpr1 antagonist	GPT2 inhibitor	FLuc inh
Cc1oc2ccn(Cc3cccc(F)c3)c(=O)c2c1C(=O)NCc1cccc(F)c1	?	?	i	i	i
COc1ccc(-c2noc(-c3cccn3CC(=O)N3CCN(c4ccccc4OC)CC3)n2)cc1F	?	?	i	i	?
Cc1cc(C)c(CNC(=O)c2cc(-c3ccccc3)cc3c2OCCN3C(C)C)c(=O)[nH]1	22µM	32µM	i	i	i
COc1ccccc1C(=O)NC1CCN(c2ccc3nnc(-c4ccccc4)n3n2)CC1	?	35µM	nt	nt	nt
O=C(C1CN(C2CCCC2)C(=O)N1)N1CCN(c2ncccn2)CC1 (centres undefined)	i	i	nt	i	nt
O=C(Nc1ccccc1)c1cnc2n1CCN(Cc1ccc3[nH]ccc3c1)CC2	89µM	100µM	i	i	i
Cc1ccc(-c2ncc(C(=O)Nc3cccc(Br)c3)c(-c3ccncc3)n2)cc1	?	25µM	i	?	i
Cc1cc(C)c(CNC(=O)c2nc(-c3ccc(CN(C)C)cc3)cc3[nH]ccc23)c(=O)[nH]1	100µM	?	i	i	?
O[C@H]1[C@H](NCc2ccccc2)[C@H]2CO[C@H](O2)[C@@H]1Sc1ccccc1	i	?	i	i	i
CCCCc1cc(C[C@@H]2C[C@H](NC(=O)C3CC3)C2(C)C)no1	i	?	i	i	?
C#CCNC(=O)c1cc(-c2cccc(C(F)(F)F)c2)c2nncn2n1	?	10µM	nt	i	nt
O=C(Nc1cc(C2CC2)nn1-c1ccccc1)c1ccccc1Cl	i	i	nt	i	nt
CCNc1nccc(N2CCC(CC(=O)NCc3ccccc3F)CC2)n1	?	40µM	i	i	i
O=C(Cc1ccccc1F)NC1CCN(c2cc(-c3cccs3)[nH]n2)C1 (centres undefined)	?	16µM	i	i	i
Cc1cccc(CC(=O)N2CCCN(c3cc(-c4ccc(Cl)cc4)[nH]n3)CC2)c1	40µM	?	?	?	i
O=C(NCCc1ccccc1F)c1cc(Br)cn2ccnc12	?	?	i	i	16µM
Cc1ccc2nc([C@H]3CCN(Cc4ccc(S(C)(=O)=O)cc4)C3)[nH]c2c1	i	79µM	i	i	i
O=C(c1ccc2cc[nH]c2c1)N1CCC2(CC1)N=C(c1cccc(Br)c1)NO2	?	?	?	i	i
O=C(c1cccnc1)N1CC(n2cc(COCc3ccccc3)nn2)C1	i	i	nt	i	nt
O=C1NC2(CCCN(CC3CC3)C2)Oc2ccccc21 (centres undefined)	i	i	i	i	i
COc1cccc(C(=O)N2CCCC(n3cc(-c4nc(C(C)C)no4)nn3)C2)c1 (centres undefined)	i	i	i	i	i
Cc1cc(Cl)ccc1-n1nc(C)c([C@@H]2C=C[C@@H](NC(=O)CCCC(=O)O)C2)c1C	i	i	i	i	?
COc1ccc(CN2CCC3(C2)C(=O)N(Cc2ccccc2)c2ccccc23)cc1 (centres undefined)	35.5µM	39.8µM	?	i	i
CCN1c2cc(C(=O)Nc3ccc(F)c(Cl)c3)ccc2C(=O)N2CCCC21 (centres undefined)	?	?	i	i	i
COc1cccc(-c2cccc(C(=O)N3CCN(C(=O)c4ccc(Cl)cc4)CC3)c2)c1	?	?	nt	i	nt
SMILES	3T3 cytotox	HEK cytotox	hNpr1 antagonist	GPT2 inhibitor	FLuc inh
Cc1ccc(Nc2ccnc(N3CCN(C(=O)C4CC4)CC3)n2)cc1	31.6µM	70.8µM	nt	i	nt
C[C@H]1Oc2cc(cnc2N)-c2c(nn(C)c2C#N)CN(C)C(=O)c2ccc(F)cc21	nt	nt	nt	i	nt
O=C(O)COc1ccc(-c2nccc3c2C(=O)N(Cc2ccccc2)CC(CNC(=O)c2ccc(F)cc2)O3)cc1 (centres undefined)	?	i	i	i	i
Cc1nnc2ccc(N3CCCC(N[S+](=O)([O-])c4cccs4)C3)nn12 (centres undefined)	i	i	nt	nt	nt
COc1ccc(-c2noc([C@@H]3C[C@@H](O)CN3Cc3cccc(C#N)c3)n2)cc1	i	?	?	i	22.4µM
COc1ccccc1-c1cccc(CN2CCCC(C(=O)NCCCc3ccccc3)C2)c1 (centres undefined)	35µM	?	nt	i	nt
COCCN1CCOC2(CCN([S+](=O)([O-])c3cccc(C)c3)CC2)C1=O	89.1µM	i	i	i	i
CCN1CCCC12Cc1ccccc1CN(C(=O)c1ccccc1)C2 (centres undefined)	?	?	nt	i	nt
C[C@]1(CO)[C@H]2Cc3sc(NC(=O)c4ccc(F)cc4)nc3[C@@H](CC(=O)NC3CCCCC3)[C@]2(C)CC[C@H]1O	?	?	i	i	i
CN(C)c1ccc(C(=O)N[C@H]2C[C@@H](c3nc(-c4ccc5c(c4)OCO5)no3)N(C)C2)cc1	?	?	i	i	i
Cc1ccc(C2Cn3nnc(C(=O)N4CCC(C(=O)NCc5cc(F)cc(F)c5)CC4)c3CO2)cc1 (centres undefined)	i	i	i	i	15.8µM
COC(=O)c1ccc2nc(C[C@@H]3C[C@@H](C(C)C)[C@H](CNC(=O)c4ccccc4)C=C3C)[nH]c2c1	?	?	i	i	i
COc1ccccc1Nc1ccnc(N2CCC(NC(=O)Cc3ccccn3)CC2)n1	?	?	nt	i	nt
COCCOCC(=O)N1CCC2(CC1)CC(N(C1CC1)S(C)(=O)=O)CCO2 (centres undefined)	i	i	nt	?	nt
O=C(Nc1cccc(Cl)c1)c1ccc2nnc(-c3ccc(Cl)cc3)n2c1	44.7µM	39.8µM	nt	i	nt
CC(C)NC(=O)c1ccccc1OCC1CCCN(Cc2ccc(F)cc2)C1 (centres undefined)	?	39.8µM	i	i	i
O=C(Cc1ccc(F)cc1)NC1CCN(c2ccnc3ccnn23)CC1	?	?	nt	i	nt
Cc1noc(-c2cccs2)c1C(=O)NC(C)CCc1ccccc1 (centres undefined)	i	i	i	i	i
Cc1ccc(-c2cccc(CN3CCCC(NC(=O)c4c(C)noc4C)C3)c2)cc1Cl (centres undefined)	?	22µM	nt	i	nt
O=C1NCc2ccccc2CC12CCN(Cc1ccc3ccccc3n1)CC2	i	?	nt	i	nt
COc1ccccc1-c1nc(N2CCOCC2)cc2c1CN(Cc1cnn(C)c1)C2=O	25.1µM	i	i	i	i
O=C(CCn1ccn2nc3c(c2c1=O)CCCC3)Nc1ccc(F)cc1	i	i	i	i	i
COc1ccc(-c2noc([C@@H]3C[C@H](NC(=O)COCC(=O)O)CN3C)n2)cc1	i	i	i	i	63.1µM
CC1(C)[C@H](Cc2cc(CC3CCCCC3)on2)C[C@@H]1NS(C)(=O)=O	?	71µM	i	?	i
